Screens as filed in PubChem BioAssay.
3T3 cytotox = kills NIH 3T3 cells; NIH 3T3 viability, CellTiter-Glo ATP luminescence, 48-72 h; Potency, µM (titrated, usually from 96.7 µM), without a hit: at the top dose activity change, negative = cytotoxicity, most hits filed as inhibitors; 94,000 compounds, 4.3% hits; note: % is set by controls: 0 for no effect and ±100 for the full control effect; nearly all actives have a fitted effect of over 55% in size
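Mouse fibroblast NIH 3T3 cells, 400 per well, received compound via pintool and were incubated for 48 or 72 hr prior to CellTiter-Glo ATP luminescence measurement.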
FLuc inh-1 = inhibitors of firefly (Photinus pyralis) luciferase; P08659; purified P. pyralis luciferase, luminescence, biochemical; Potency, µM (doses to about 115 µM), most hits filed as inhibitors; 76,000 compounds, 2.5% hits; AID 1347043; note: % is set by controls: 0 for no effect and ±100 for the full control effect; nearly all actives have a fitted effect of over 65% in size
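Luminescence read by CCD imaging after purified firefly luciferase (10nM final) was added to substrate buffer holding 10uM D-luciferin and 10uM ATP, pH 7.5, pre-dosed with compound.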
hNpr1 antagonist = human Npr1 receptor antagonism; P16066; HEK293 hNpr1 GloSensor cGMP, ANP-stimulated luminescence; Potency, µM (top dose mostly 46.3 µM), for the others: at the highest dose activity change, negative = inhibition, usual class: inhibitors; 76,000 compounds, 1.6% hits; AID 1347048; calls by dose curve; note: % is set by controls: 0 for no effect and ±100 for the full control effect; nearly all actives have a fitted effect of over 60% in size
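Compound pre-incubated 30 min at room temperature on GloSensor-loaded HEK293 cells stably carrying hNpr1 and the pGS-40F cGMP biosensor. Stimulation uses hNppA at 0.1 nM final; luminescence is taken at baseline and 20 min post-agonist.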
GPT2 inhibitor = inhibitors of human GPT2 alanine aminotransferase | Q8TD30 | Recombinant GPT2, coupled pyruvate oxidase/HRP Amplex Red fluorescence | Potency, µM (titrated, usually from 57.7 µM), inactives show at the top dose activity change, negative = inhibition, usual class: inhibitors | 100,000 compounds, 0.25% hits; note: % is set by controls: 0 for no effect and ±100 for the full control effect; nearly all actives have a fitted effect of over 60% in size
Target sequence (Q8TD30 whole entry, looked up): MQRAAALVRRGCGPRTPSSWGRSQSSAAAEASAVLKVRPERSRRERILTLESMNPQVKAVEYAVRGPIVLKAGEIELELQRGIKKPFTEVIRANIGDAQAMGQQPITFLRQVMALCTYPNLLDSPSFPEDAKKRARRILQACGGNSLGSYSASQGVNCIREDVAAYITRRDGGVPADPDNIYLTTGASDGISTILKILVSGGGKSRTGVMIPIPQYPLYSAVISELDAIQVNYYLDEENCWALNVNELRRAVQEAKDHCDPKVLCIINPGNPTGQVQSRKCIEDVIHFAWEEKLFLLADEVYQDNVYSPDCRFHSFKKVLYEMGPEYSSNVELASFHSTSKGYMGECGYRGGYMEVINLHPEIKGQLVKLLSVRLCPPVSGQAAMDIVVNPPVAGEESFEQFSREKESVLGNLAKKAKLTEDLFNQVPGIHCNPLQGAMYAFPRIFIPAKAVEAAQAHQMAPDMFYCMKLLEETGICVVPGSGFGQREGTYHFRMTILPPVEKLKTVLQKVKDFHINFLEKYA
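Fluorescence of coupled pyruvate oxidase/HRP/Amplex Red system (50uM Amplex, 30 min, dark) reports pyruvate formed by GPT2. Enzyme reaction: 10ng/uL GPT2, 2mM L-alanine, 250uM a-KG, 30 min room temperature, pH 7.5; 50uM AOA control.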
HEK cytotox = kills HEK 293 cells. HEK 293 viability, ATP luminescence (CellTiter-Glo), 48-72 h. Potency, µM (doses to about 115 µM), inactives show at the top dose activity change, negative = cytotoxicity, hits mostly inhibitors. 94,000 compounds, 6.6% hits; note: % is set by controls: 0 for no effect and ±100 for the full control effect; nearly all actives have a fitted effect of over 60% in size
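Luminescence from cellular ATP, measured with CellTiter-Glo, indicates HEK 293 viability. Cells plated at 250 cells/well are treated with compound for 48 or 72 hr at 37 degree Celsius before reagent addition.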
FLuc SDR no ATP = firefly luciferase binding stabilization, ATP absent | 1,300 compounds, 7.8% hits | AID 1963318 | Potency, µM (titrated, usually from 32.7 µM), for the others: at the top dose activation (signal gain), actives largely listed as activators | shares compounds with FLuc inh-1 | Purified FLuc-C-HiBiT, Nano-Glo HiBiT luminescence, no ATP; note: nearly all actives have a fitted effect of over 55% in size
FLuc SDR ATP = firefly luciferase binding stabilization, ATP added; shares compounds with FLuc inh-1; purified FLuc-C-HiBiT + ATP, HiBiT complementation luminescence; Potency, µM (doses to about 32.7 µM), inactives show top-dose activation (gain of signal), actives largely listed as activators; 1,300 compounds, 8.7% hits;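 note: signal reports ligand binding via conformational change of the enzyme rather than luciferase catalysis; % of control where 0% means no effect; nearly all actives have a fitted effect of over 55% in size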
FLuc inh-2 = inhibitors of firefly luciferase enzymatic activity. Potency, µM (top dose mostly 32.7 µM), without a hit: at the top dose activity change, negative = inhibition, usual class: inhibitors. shares compounds with FLuc inh-1. AID 1963320. purified FLuc-C-HiBiT enzyme, luciferin luminescence. 1,300 compounds, 42% hits; note: % is set by controls: 0 for no effect and ±100 for the full control effect; nearly all actives have a fitted effect of over 70% in size
* marks the source's active call; other numbers are inactive results; i = inactive; ? = inconclusive; nt = not tested or not shown; [ ] = another dose, or the depositor's remark. Hits are enriched below; roughly 10% of the tested compounds scored in any of these assays. Unless noted, calls come from the whole dose curve; as a rule, active = well fitted curve in the direction sought with a large enough effect; inconclusive = small, poorly fitted or top-dose-only effect, or another doubt; inactive = no such curve, though single readings can be large; an effect the other way counts as inactive or inconclusive. Potency is the fitted concentration of half-maximal effect.

SMILES	3T3 cytotox	FLuc inh-1	hNpr1 antagonist	GPT2 inhibitor	HEK cytotox	FLuc SDR no ATP	FLuc SDR ATP	FLuc inh-2
COc1cccc(CNC(=O)N2c3ccccc3CC2c2noc(C3CCOCC3)n2)c1 (stereo unspecified)	-30%	5µM*	-4%	i	-23%	14%	14%	?
CCN1CCN(C(=O)Cn2c(C)ccc(NC(=O)Nc3ccc(C)cc3)c2=O)CC1	-2%	4.5µM*	-7%	-15%	-14%	?	?	5µM*
O=C(NC[C@H]1COCc2nc3cc(C(F)(F)F)ccc3n21)C1CC1	-24%[138 µM]	i	-4%[70.6 µM]	i	?	nt	nt	nt
COCCNC(=O)c1ccc2oc(-c3ccncc3)nc2c1	-18%[138 µM]	nt	nt	i	-13%[172 µM]	nt	nt	nt
COc1cc(C)ccc1OCc1cc(C(=O)NCc2n[nH]c3c2CCC3)no1	?	11µM*	0%	?	?	17%	14%	?
CCC(C)(C)NC(=O)c1cccc2c1CCN2C(=O)Nc1cccc(C)c1	-27%	7.9µM*	-22%	-22%	?	?	11µM*	7.9µM*
Cc1noc(-c2cn(C3CCCN(C(=O)c4cccc(Cl)c4)C3)nn2)n1 (stereo unspecified)	?	i	-8%	-8%	-6%	nt	nt	nt
O=c1c2c(CO)c(-c3ccc(F)cc3)nn2ccn1Cc1cc(F)ccc1F	-7%	i	?	-5%	?	nt	nt	nt
CC1CCCN(c2ncnc3c2cnn3-c2ccc(F)cc2)C1 (stereo unspecified)	nt	nt	nt	nt	nt	2.2µM*	?	0.7µM*
COc1cccc(CNC(=O)c2cn3cc(-c4cccc(C(F)(F)F)c4)sc3n2)c1	-9%	nt	nt	i	?	nt	nt	nt
CCOc1ccccc1C(=O)Nc1cccc(-c2nc3ccccc3s2)c1	nt	nt	nt	nt	nt	14%	11%	?
COc1ccc(NC(=O)c2cc3c(N(C)Cc4ccccc4)nc(C)cn3n2)cc1	?	i	6%	?	?	nt	nt	nt
C[C@H](C(=O)N(C)CCC#N)C1CC[C@@]2(C)Cc3sc(NC(=O)c4cccn4C)nc3[C@@H](C)[C@@H]2[C@H]1O (stereo partly specified)	?	5µM*	?	-18%	?	30%	?	7µM*
CCOCCCNC(=O)N1CC2CN(C(C)C)CC(C1)O2	4%	nt	nt	2%	3%	nt	nt	nt
Cc1ccc(-c2nc(C(=O)N3CCN(c4cc(C)ccc4C)CC3)no2)cc1	?	i	-14%	i	?	nt	nt	nt
CC(=O)N1CCN(c2ccc3nnc(C4CC4)n3n2)CC1	-15%[138 µM]	nt	nt	nt	0%[172 µM]	nt	nt	nt
O=C(c1n[nH]c2ccccc12)N1CC(Oc2ccccc2-c2nc(-c3ccccc3)no2)C1	-26%	i	-2%	i	-16%	nt	nt	nt
Cc1noc(C)c1CN1CCc2nc(C(=O)Nc3ccccc3)oc2CC1	?	11µM*	18µM*	i	?	20%[49.3 µM]	16%[49.3 µM]	-15%[49.3 µM]
O=C(COc1ccc(F)cc1)N1CC(c2noc(COc3ccccc3)n2)C1	?	i	-17%	-7%	?	nt	nt	nt
O=C(c1ccccc1)N1CCc2nc(-c3ccccc3)nc(-c3ccc(Cl)cc3)c2C1	?	i	0%	-3%	?	nt	nt	nt
COc1ccc(-c2nnc(SC(C)C(=O)O)o2)cc1 (stereo unspecified)	nt	nt	nt	nt	nt	?	?	?
C=C1[C@H](CO)[C@@H](O)C[C@@H]1n1cnc2c(=O)[nH]c(N)nc21	nt	nt	nt	-8%	nt	13%	10%	6%
COc1ccc2c(c1)nc1n2[C@@H](CNCc2ccccc2)COC1	?	i	-20%[70.6 µM]	-5%[88.5 µM]	?	nt	nt	nt
Cc1ccc(-n2nc(-c3c(C)nc4scc(CC(=O)NCc5ccco5)n4c3=O)cc2C)cc1	-4%	i	4%	-2%	?	nt	nt	nt
COc1ccc(-c2cc3c(cn2)CN(Cc2cccnc2)CCN3)cc1F	-14%[138 µM]	5µM*	?	-3%[88.5 µM]	?	?	18%[49.3 µM]	14µM*
SMILES	3T3 cytotox	FLuc inh-1	hNpr1 antagonist	GPT2 inhibitor	HEK cytotox	FLuc SDR no ATP	FLuc SDR ATP	FLuc inh-2
COc1ccc(CCNc2nc3ccccc3c3nc(-c4cccc(C)c4)nn23)cc1OC	nt	nt	nt	nt	nt	15%	12%	?
COCCNc1oc(-c2ccc(OC)cc2)nc1C#N	nt	nt	nt	nt	nt	22%	15%	?
O=C(c1ccc2oc(-c3cccc(F)c3)nc2c1)N1CCCCC1CCO (stereo unspecified)	?	14µM*	-21%	-6%	?	18%	16%	?
CCc1ccc(S(=O)(=O)N2CCC(n3cnnc3-c3ccccc3)CC2)cc1	?	nt	nt	i	?	nt	nt	nt
CC(=O)N[C@@H]1C=C[C@@H](c2c(C)nn(-c3ccc(C(C)(C)C)cc3)c2C)C1	50µM*	14µM*	?	-7%[88.5 µM]	?	17%[49.3 µM]	18%[49.3 µM]	?
Cc1ccc(OCc2nc(C3CN(C(=O)c4n[nH]c5ccccc45)C3)no2)cc1	20µM*	8.9µM*	?	i	?	?	?	8.8µM*
CC(=O)N1CCC(C(=O)N2CCCC2c2nc3ccncc3[nH]2)CC1 (stereo unspecified)	5%	nt	nt	i	i	nt	nt	nt
